From PubChem BioAssay (EPA / NIEHS) come the findings set out here.

The structures appear in SMILES notation. Several values for one entry are separate records, joined by “and”; a condition that tells them apart may be missing. Equal values may be shown once. Where a structure was tested more than once in an assay, its records may differ in their call. Activity calls are given as the source filed them. The calls were made as follows: active = hit-call score of the fitted dose curve at least 0.9, where 1 is the maximum; inactive = score below 0.9.

Read-out in the assay: Thrombomodulin, THBD (gene 7056)
Nature of the assay: BSK_LPS_Thrombomodulin: BioMAP Diversity Plus: LPS Assay for Thrombomodulin Biomarker Activity (AID 2284296). Conditions: primary human HUVEC with PBMC. The method, then: BSK_LPS is a cell-based, multiplexed-readout assay that uses umbilical vein endothelium and peripheral blood mononuclear cells, a human vascular primary cell co-culture, with measurements taken at 24 hours after chemical dosing in a 96-well plate.BSK_LPS_Thrombomodulin is an assay component measured in the BSK_LPS assay. It measures Thrombomodulin antibody related to regulation of gene expression using ELISA technology.Data from the assay component BSK_LPS_Thrombodulin was analyzed at the endpoint, BSK_LPS_Thrombomodulin, in the positive analysis fitting direction relative to DMSO as the negative control and baseline of activity. Using a type of binding reporter, gain or loss-of-signal activity can be used to understand protein changes. To generalize the intended target to other relatable targets, this assay endpoint is annotated to the 'gpcr' intended target family, where the subfamily is 'rhodopsin-like receptor'.
The levels of cell surface (or secreted, indicated by the prefix "s") biomarker endpoints were measured by ELISA. Overt cytotoxicity to cells in confluent adherent cultures (all systems other than the BT system) was assessed by measuring total protein levels using sulforhodamine B (SRB) staining in parallel cultures at the time of biomarker measurements, indicated as SRB endpoints. For proliferation assays for adherent cell types, individual cell types are cultured at sub-confluence and relative cell numbers quantified by SRB staining at time points optimized for each system (48 h: 3C and CASM3C systems; 72 h: BT and HDF3CGF systems; 96 h: SAg system). SRB was performed by staining cells with 0.1% SRB after fixation with 10% TCA and reading wells at 560 nm.Viability and proliferation of PBMC (T cells) was quantified by Alamar Blue reduction for the SAg and BT systems. For PBMC viability (referred to as PBMC Cytotoxicity within the assay endpoint names), cells were plated (75,000/well in a 96-well plate) and then chemical samples added for 1 h before addition of activators, SEB and TSST-1 (20 ng/mL final concentration each). Cells were incubated for 90 h. Then, Alamar Blue (20 uL/well) (Invitrogen, Cat DAL1100) was added for 6 h, and the plates were read with a fluorescence microplate reader at 546/580 nm (excitation/emission). For PBMC proliferation, cells were plated and activated as above but incubated for only 16 h prior to addition of Alamar Blue. Plates were read after 6 h.
With `COc1ccccc1Oc1c(NS(=O)(=O)c2ccc(C(C)(C)C)cc2)nc(-c2ncccn2)nc1OCCO`, the outcome was inactive.

Consider `CC(C)C1OCCN1CCOC(=O)NCCCCCCNC(=O)OCCN1CCOC1C(C)C` (stereo not drawn), for which the result was inactive.

Take `CCC[Si](OC(C)=O)(OC(C)=O)OC(C)=O`: the outcome was inactive.

Usually AC50 stands for the concentration at which the activity in the assay is half-maximal. Regarding `CCCCC(CC)COC(=O)C=Cc1ccc(OC)cc1` (stereo not drawn), the AC50 was 10.6 µM (active) and 20 µM (active).

On to `O=[N+]([O-])c1cc(S(=O)(=O)Nc2ccccc2)ccc1Nc1ccccc1`, for which the AC50 was 20 µM (active) and 28.1 µM (active).

Consider `Cc1c(C(N)=O)cc([N+](=O)[O-])cc1[N+](=O)[O-]`, for which the outcome was inactive and the AC50 was 149 nM (active).

For the molecule `COc1cc(CNC(=O)CCCC/C=C/C(C)C)ccc1O`, the outcome was inactive.

`OC(C(F)(F)F)(C(F)(F)F)C(O)(C(F)(F)F)C(F)(F)F`: the outcome was inactive.

On to `C1CN(CCOCCN2CCOCC2)CCO1`, for which the outcome was inactive.

On to `CC[N+](CC)(CC(=O)Nc1c(C)cccc1C)Cc1ccccc1` (tested in a mixture with another compound), for which the outcome was inactive.

As for `CN(C)Cc1cc(C(C)(C)C)c(O)c(C(C)(C)C)c1`, the result was inactive.

With `COc1ccc(C(=O)c2ccccc2O)c(O)c1`, the result was inactive.
